# In ChEMBL document CHEMBL2218924, “A broad activity screen in support of a chemogenomic map for kinase signalling research and drug discovery” (Biochem J, 2013):
# Target: Cyclin-dependent kinase 2/cyclin A (Homo sapiens) (UniProt P24941+P20248+P78396)
# Conditions: at 1 µM
row,Structure (SMILES),residual activity [%]
1,c1ccc(-c2n[nH]c3c2oc2ccccc23)cc1,128
2,COc1cc2ncnc(Nc3ccc(NC(=O)c4ccccc4)cc3)c2cc1OC,144
3,O=C1NC(=O)/C(=C\c2ccc3nccnc3c2)S1,132
4,O=C(Nc1cccc(Nc2nccc(Nc3cccc(C(F)(F)F)c3)n2)c1)C1CC1,127
5,CCN(CC)CCCCN1c2ccccc2Oc2ccc(Cl)cc21,132
6,N#C/C(=C(\N)Sc1ccc(N)cc1)c1ccccc1C(F)(F)F,86
7,O=C1Nc2cc(Br)ccc2/C1=C1/Nc2ccccc2/C1=N\O,37
8,CC#CC(=O)Nc1cc2c(Nc3ccc(F)c(Cl)c3)ncnc2cn1,126
9,Nc1ccc2ncnc(NCCc3ccc(Oc4ccccc4)cc3)c2c1,92
10,O=C(Nc1cccc(Nc2cc(Nc3cccc(C(F)(F)F)c3)ncn2)c1)C1CC1,120
11,COc1ccc(OC)c2c(=S)c3ccccc3[nH]c12,85
12,O=c1c2ccccc2[nH]c(=S)n1CCN1CCC(=C(c2ccc(F)cc2)c2ccc(F)cc2)CC1,143
13,CN(C)CCCn1cc(C2=C(c3c[nH]c4ccccc34)C(=O)NC2=O)c2ccccc21,128
14,Cc1cc2ncc(-c3ccccc3)nc2cc1C,135
15,COc1cc2ncc(-c3ccccc3)nc2cc1OC,129
16,COc1ccc(C(=O)Nc2sc3c(c2C(N)=O)CCCC3)cc1OC,134
17,CO[C@H]1C[C@@H]2CC[C@@H](C)[C@@](O)(O2)C(=O)C(=O)N2CCCC[C@H]2C(=O)O[C@H]([C@H](C)C[C@@H]2CC[C@@H](O)[C@H](OC)C2)CC(=O)[C@H](C)/C=C(\C)[C@@H](O)[C@@H](OC)C(=O)[C@H](C)C[C@H](C)/C=C/C=C/C=C/1C,129
